HT1080NT lethal = qHTS for induction of synthetic lethality in tumor cells producing 2HG: qHTS for the HT-1080-NT fibrosarcoma cell line; Potency, µM (titrated, usually from 46.1 µM), for the others: top-dose activity, negative = less viability, most hits filed as cytotoxic; 1.6% of 360,000 active; HT-1080-NT fibrosarcoma viability, CellTiter-Glo ATP luminescence, 48 h;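 also: NT is the 2HG producing partner of a matched IDH1 knockdown line; potency is read from the fitted curve at half-maximal effect; 0% = DMSO-treated cells and -100% = media-only wells without cells; nearly all actives have a fitted effect of over 55% in size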
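Read-out is CellTiter-Glo luminescence after 10 minutes at room temperature, following 48 hours' compound treatment of HT-1080-NT cells (750 cells/well, RPMI, 5% FBS, 37 degrees C).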
HT1080 IDH1KD tx = qHTS for induction of synthetic lethality in tumor cells producing 2HG: qHTS for the HT-1080-IDH1KD cell line; HT-1080 IDH1 knockdown viability, ATP luminescence, 48 h; Potency, µM (top dose mostly 46.1 µM), without a hit: at the highest dose activity, negative = toxicity, usual class: cytotoxic; 2% of 360,000 active; AID 686971, 2013;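 also: potency is read from the fitted curve at half-maximal effect; 0% = DMSO wells and -100% = cell-free medium wells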
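IDH1KD HT-1080 cells, 750/well, RPMI + 5% FBS; compound pinned after 2 h settling; 48 h, 37 °C; CellTiter-Glo luminescence; % activity normalised to DMSO and no-cell wells; curves fitted, classed by r2 and efficacy.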
DT40 TDP1 no CPT = qHTS for Inhibitors of human tyrosyl-DNA phosphodiesterase 1 (TDP1): qHTS in cells in absence of CPT; DT40 Tdp1-/- hTDP1 cells, no CPT, ATP luminescence, 48 h; Potency, µM (top dose mostly 46.2 µM), without a hit: top-dose activity change, negative = growth inhibition, most hits filed as inhibitors; 15% of 420,000 active; also: potency is read from the fitted curve at half-maximal effect; nearly all actives have a fitted effect of over 55% in size
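A cellular qHTS used chicken DT40 cells lacking endogenous Tdp1 but carrying stably transfected human TDP1. Compounds were applied without camptothecin, and cell growth kinetics were judged by ATP-dependent luminescence after ≥48 hr.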
DT40 TDP1 CPT = qHTS for Inhibitors of human tyrosyl-DNA phosphodiesterase 1 (TDP1): qHTS in cells in presence of CPT. AID 686979, 2013. Potency, µM (doses to about 46.2 µM), for the others: top-dose activity change, negative = growth inhibition, actives largely listed as inhibitors. chicken DT40 Tdp1-/-;hTDP1 cells + 20 nM CPT, ATP luminescence, 48 h. 12% of 420,000 active; also: potency is read from the fitted curve at half-maximal effect; nearly all actives have a fitted effect of over 55% in size
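Cell growth measured by CellTiter-Glo luminescence after a minimum 48 h, 37 C compound exposure with 20 nM CPT in Tdp1-knockout DT40 cells stably expressing hTDP1, seeded 400/well; qHTS titration format.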
ELG1 DNA repair = qHTS screen for small molecules that inhibit ELG1-dependent DNA repair in human embryonic kidney (HEK293T) cells expressing luciferase-tagged ELG1; HEK293T ELG1-luciferase reporter, luminescence, 16 h; DNA damage induced by 5-fluorouridine; Potency, µM (titrated, usually from 46.1 µM), inactives show at the highest dose activity change, negative = inhibition, hits mostly inhibitors; 2.3% of 330,000 active; AID 504467, 2011; also: potency is read from the fitted curve at half-maximal effect; nearly all actives have a fitted effect of over 55% in size
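Step one: seed 2,000 cells per well. Step two: pin-transfer compound or DMSO alongside 5-fluorouridine. Step three: incubate 16 hr, 37 °C, 5% CO2. Step four: add ONE-Glo, wait 30 min, read luminescence.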
IL-1B inflam inh = qHTS for Inhibitors of Inflammasome Signaling: IL-1-beta AlphaLISA Primary Screen; activity change, % at 57.5 µM; 4.7% of 360,000 active; THP-1 LPS/ATP IL-1B secretion, AlphaLISA, 16 h; active compounds read low; AID 743279, 2014; in the data active = activity change below about -50%; inconclusive = mostly about -30% to -49%
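THP-1 cells pretreated 1 hr with compounds (up to 57.5 uM final), then stimulated with LPS (250 ng/mL final) plus ATP (1.25 mM final); secreted IL-1B measured by AlphaLISA after 16 hr, decreased signal indicating inhibition.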
* = called active by the depositor. Sampled rows, rich in hits. Any-hit rate of the full collection: about 19%. Unless noted, calls follow the shape of the dose curve; as a rule, active = well fitted curve in the direction sought with a large enough effect; inconclusive = small, poorly fitted or top-dose-only effect, or another doubt; inactive = no such curve, though single readings can be large; an effect the other way counts as inactive or inconclusive. Unless noted, % is scaled to controls: 0 for no effect and ±100 for the full control effect.

What do the screens show for `Cc1ccc(CNC(=O)c2cccc(Nc3nc4ccccc4n4nnnc34)c2)cc1`?
DT40 TDP1 no CPT: 10µM*; DT40 TDP1 CPT: 21µM*

What do the screens show for `Cc1ccc(-c2nc3c4ccccc4ccn3c2Cc2ccsc2)cc1`?
HT1080NT lethal: -2%; HT1080 IDH1KD tx: 3%; DT40 TDP1 no CPT: inconclusive; DT40 TDP1 CPT: 16µM*; IL-1B inflam inh: 0

How did CC(=O)Nc1ccc(CNc2nc(NC(C)C)nc3ccsc23)cc1 do in these assays?
HT1080NT lethal: -3%; HT1080 IDH1KD tx: -1%; DT40 TDP1 no CPT: -24%; DT40 TDP1 CPT: 0%; IL-1B inflam inh: -90*

How did Cc1ccc(Cl)cc1NC(=O)Cn1nc(-c2cccs2)ccc1=O do in these assays?
HT1080NT lethal: -3%; HT1080 IDH1KD tx: -19%; DT40 TDP1 no CPT: 0%; DT40 TDP1 CPT: -7%; ELG1 DNA repair: 2%; IL-1B inflam inh: -10

Results for CCOC(=O)COc1coc(CN2CCN(c3ccc(F)cc3)CC2)cc1=O ?
HT1080NT lethal: 6%; HT1080 IDH1KD tx: 10%; DT40 TDP1 no CPT: 20%; DT40 TDP1 CPT: 16%; ELG1 DNA repair: -2%; IL-1B inflam inh: 20

Results for Cc1ccc(C(=O)OCC(=O)NC(C)c2ccccc2)cc1C (centres undefined) ?
HT1080NT lethal: -5%; HT1080 IDH1KD tx: 0%; DT40 TDP1 no CPT: 4%; DT40 TDP1 CPT: 2%; ELG1 DNA repair: -16%; IL-1B inflam inh: 5

Results for O=C(Nc1cccc(NC(=O)c2cccs2)c1)c1ccc([N+](=O)[O-])o1 ?
HT1080NT lethal: 10µM*; HT1080 IDH1KD tx: 23µM*; DT40 TDP1 no CPT: 3.7µM*; DT40 TDP1 CPT: 3.3µM*; ELG1 DNA repair: 16µM*; IL-1B inflam inh: -102*

How did CC1CN(CCOCCOc2ccccc2-c2ccccc2)CC(C)O1 (centres undefined) do in these assays?
HT1080NT lethal: -10%; HT1080 IDH1KD tx: -7%; DT40 TDP1 no CPT: 23µM*; DT40 TDP1 CPT: inconclusive; ELG1 DNA repair: -11%; IL-1B inflam inh: 13

Results for COc1ccc(S(=O)(=O)N2CCOCC2)cc1NC(=O)/C=C/c1ccc(F)cc1 ?
HT1080NT lethal: 9%; HT1080 IDH1KD tx: 3%; DT40 TDP1 no CPT: -6%; DT40 TDP1 CPT: 7%; ELG1 DNA repair: -16%; IL-1B inflam inh: -29

Results for COc1ccc(NC(=O)N2CCC(C(=O)c3ccc4c(c3)OCCO4)CC2)cc1 ?
HT1080NT lethal: -6%; HT1080 IDH1KD tx: -19%; DT40 TDP1 no CPT: inconclusive; DT40 TDP1 CPT: -20%; ELG1 DNA repair: 19%; IL-1B inflam inh: -14

Results for O=C(CN1CCCCC1)Nc1ccc(NC(=O)c2ccc(Cl)cc2)cc1Cl ?
HT1080NT lethal: -11%; HT1080 IDH1KD tx: -1%; DT40 TDP1 no CPT: 26µM*; DT40 TDP1 CPT: 13µM*; ELG1 DNA repair: -11%; IL-1B inflam inh: -2

What do the screens show for `Cc1cc(C(=O)CCl)c(C)n1CCc1ccccc1`?
HT1080NT lethal: 13µM*; HT1080 IDH1KD tx: inconclusive; DT40 TDP1 no CPT: 4.6µM*; DT40 TDP1 CPT: 3.3µM*; ELG1 DNA repair: 9%; IL-1B inflam inh: -100*

How did Nc1nonc1OCCN1CCN(c2ccc([N+](=O)[O-])c3cccnc23)CC1 do in these assays?
HT1080NT lethal: -13%; HT1080 IDH1KD tx: -9%; DT40 TDP1 no CPT: inconclusive; DT40 TDP1 CPT: 23µM*; ELG1 DNA repair: inconclusive; IL-1B inflam inh: 4

How did CC1(C)O[C@H]2[C@@H](O1)[C@@H](C(=O)Nc1ccccc1O)O[C@@H]1OC(C)(C)O[C@@H]12 do in these assays?
DT40 TDP1 no CPT: -10%; DT40 TDP1 CPT: -18%

Results for CSc1cccc(N2CC(C(=O)Nc3cccc(S(=O)(=O)N4CCCC4)c3)CC2=O)c1 (centres undefined) ?
HT1080NT lethal: 0%; HT1080 IDH1KD tx: -9%; DT40 TDP1 no CPT: 15µM*; DT40 TDP1 CPT: 21µM*; ELG1 DNA repair: inconclusive; IL-1B inflam inh: 6

Results for O=C(NNc1c2ccccc2nc2ccccc12)c1ccccc1O ?
HT1080NT lethal: inconclusive; HT1080 IDH1KD tx: inconclusive; DT40 TDP1 no CPT: 21µM*; DT40 TDP1 CPT: inconclusive; ELG1 DNA repair: inconclusive; IL-1B inflam inh: -12

How did Cc1ccc(C)c(N2CCN(c3nc4ccccc4n4c(C)nnc34)CC2)c1 do in these assays?
DT40 TDP1 no CPT: -4%; DT40 TDP1 CPT: 0%

What do the screens show for `CCOC(=O)c1c(C)[nH]c(C(=O)N/N=C\c2ccccc2Cl)c1C`?
HT1080NT lethal: inconclusive; HT1080 IDH1KD tx: 15µM*; DT40 TDP1 no CPT: 16µM*; DT40 TDP1 CPT: 16µM*; ELG1 DNA repair: -12%; IL-1B inflam inh: 0

How did CCn1cc(C(=O)O)c(=O)c2cnc(N3CCN(C(=S)NC(=O)c4ccccc4)CC3)nc21 do in these assays?
HT1080NT lethal: inconclusive; HT1080 IDH1KD tx: 1%; DT40 TDP1 no CPT: -10%; DT40 TDP1 CPT: -16%; ELG1 DNA repair: 7%; IL-1B inflam inh: inconclusive

How did O=C(NCCc1c[nH]c2ccccc12)C(=O)NCC1OCCN1S(=O)(=O)c1ccc(F)cc1 (centres undefined) do in these assays?
HT1080NT lethal: 0%; HT1080 IDH1KD tx: 1%; DT40 TDP1 no CPT: inconclusive; DT40 TDP1 CPT: inconclusive; ELG1 DNA repair: inconclusive; IL-1B inflam inh: 14

Results for COc1ccc(-c2coc3c(C(=O)NC4CCCCC4)cccc23)c(C)c1 ?
HT1080NT lethal: inconclusive; HT1080 IDH1KD tx: inconclusive; DT40 TDP1 no CPT: inconclusive; DT40 TDP1 CPT: inconclusive; IL-1B inflam inh: -27

How did O=c1[nH]cc([N+](=O)[O-])cc1Br do in these assays?
HT1080NT lethal: 2%; HT1080 IDH1KD tx: -2%; DT40 TDP1 no CPT: inconclusive; DT40 TDP1 CPT: 21µM*; ELG1 DNA repair: 7%; IL-1B inflam inh: 22

How did CCOC(=O)c1c(C)n(-c2ccccc2)c2ccc(OC(=O)c3ccccc3NC(=O)C(C)(C)C)cc12 do in these assays?
DT40 TDP1 no CPT: 12µM*; DT40 TDP1 CPT: inconclusive

Results for CCc1nnc(NC(=O)c2nc(S(=O)(=O)Cc3ccccc3)ncc2Cl)s1 ?
HT1080NT lethal: 12µM*; HT1080 IDH1KD tx: 7.3µM*; DT40 TDP1 no CPT: 18µM*; DT40 TDP1 CPT: 18µM*; ELG1 DNA repair: inconclusive; IL-1B inflam inh: -100*

Results for CCCN(CC(=O)c1cc(C)n(C)c1C)S(=O)(=O)c1cccc(C(F)(F)F)c1 ?
HT1080NT lethal: -16%; HT1080 IDH1KD tx: -7%; DT40 TDP1 no CPT: inconclusive; DT40 TDP1 CPT: 23µM*; ELG1 DNA repair: -16%; IL-1B inflam inh: -3

What do the screens show for `NC(CCC(=O)NC(CS)C(=O)NCC(=O)O)C(=O)O` (centres undefined)?
HT1080NT lethal: 3%; HT1080 IDH1KD tx: 5%; DT40 TDP1 no CPT: 2%; DT40 TDP1 CPT: -9%; IL-1B inflam inh: -6

Screens from PubChem BioAssay.
